Screening data deposited in PubChem by The Scripps Research Institute Molecular Screening Center.
DAX1 inh-1: inhibits human nuclear receptor DAX1. 340,000 tested, 0.99% active. AID 504766. inhibition, % at 6.75 µM. HEK293 Gal4-DAX1 luciferase reporter, luminescence. P51843;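 active = inhibition above the mean over all tested compounds plus 3 SD, cut at about 4.2% in these data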;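 also: inhibition shows as a rise in luminescence from relieved DAX1 repression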
Target sequence (P51843 207-470 limits assumed): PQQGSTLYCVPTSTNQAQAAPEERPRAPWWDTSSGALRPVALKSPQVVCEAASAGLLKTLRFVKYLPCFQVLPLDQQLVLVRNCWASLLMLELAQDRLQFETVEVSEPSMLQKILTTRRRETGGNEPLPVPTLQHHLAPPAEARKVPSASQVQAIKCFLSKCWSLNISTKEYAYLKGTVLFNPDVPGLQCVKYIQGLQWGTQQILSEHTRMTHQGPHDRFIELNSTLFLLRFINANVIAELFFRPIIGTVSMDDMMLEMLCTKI
hgDAF-12 ag: activates the H. glycines DAF-12 receptor ligand-binding domain. 370,000 tested, 1.8% active. HEK293 GAL4-hgDAF12 UAS-luciferase reporter, agonist luminescence; normalized to butyrate control. AID 687014. activation, % at 6.8 µM;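 active = activation above a cutoff set at the mean of all screened compounds plus 3 SD, cut at about 10% in these data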
ssDAF12 agonist: S. stercoralis DAF-12 activation, primary screen | HEK293 ssDAF-12/GRIP1 lit1-tk-luc reporter, luminescence; % of 3 µM dafachronic acid response | activation, % at 6.8 µM | 370,000 tested, 1% active | AID 652126;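 active = activation above the mean over all tested compounds plus 3 SD, cut at about 0.9% in these data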
DAX1 inh-2: inhibitors of DAX1 repression of SF-1 activated StAR promoter; HEK293T StAR-luciferase reporter, SF-1/DAX-1 repression relief; inhibition, % at 6.8 µM; 370,000 tested, 1.1% active; AID 652010;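 active = inhibition above the mean over all tested compounds plus 3 SD, cut at about 3.6% in these data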;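 also: higher inhibition means more luminescence from relief of DAX-1 repression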
hcDAF12 agonist: H. contortus DAF-12 activation, primary screen; HEK293 hcDAF-12 lit1-tk-luc reporter, luminescence; 0% DMSO, 100% Δ7-dafachronic acid; AID 652067; activation, % at 6.8 µM; 370,000 tested, 1.4% active;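 active = activation above the mean of all tested compounds plus 3 SD, cut at about 5.5% in these data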
DAX1 conf: NR0B1 (human) inhibition, confirmation. inhibition, % at 6.8 µM. HEK293T StAR-promoter luciferase reporter, SF-1/DAX-1 repression. shares compounds with DAX1 inh-2. 2,400 tested, 87% active;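 active = inhibition above the average of every tested compound plus 3 SD, cut at about 3.8% in these data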;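 also: active compounds raise luminescence by relieving repression of the StAR reporter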
SF1 mutant ctr: counter-screen for DAX1 inhibitors: nonselective inhibitors with SF-1 AF2 mutant; AID 652136; HEK293 StAR-luciferase, luminescence; shares compounds with DAX1 inh-2; inhibition, % at 6.8 µM; 2,400 tested, 78% active;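 active = inhibition above the mean of all tested compounds plus 3 SD, cut at about 3% in these data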
LXR ag: counter-screen for hcDAF-12 agonists: agonists of human LXR-beta; shares compounds with hcDAF12 agonist; HEK293 Gal4-LXR tk-luc reporter, luminescence, 24 h; normalized: DMSO 0%, positive control 100%; activation, % at 6.8 µM; 3,400 tested, under 10 active;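 active = mean percent activation of the reporter above a cutoff set as the average over tested compounds plus their standard deviation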
hcDAF12 ag: hcDAF-12 agonism, confirmation assay; shares compounds with hcDAF12 agonist; HEK293 hcDAF-12 lit1-tk-luc reporter, luminescence; % of Δ7-dafachronic acid response; activation, % at 6.8 µM; 3,400 tested, 61% active;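 active = mean activation across triplicate tests above the threshold derived from the earlier primary screen, cut at about 5.5% in these data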
Hits are given with their value; i = inactive; nt = no result given. Most compounds without a hit are left out; they make up all but 4.1% or so of the library.

SMILES	DAX1 inh-1	hgDAF-12 ag	ssDAF12 agonist	DAX1 inh-2	hcDAF12 agonist	DAX1 conf	SF1 mutant ctr	LXR ag	hcDAF12 ag
Cc1cc(Br)c(OCC(=O)NN)c2c1CCC2	i	i	i	i	i	nt	nt	nt	nt
CC(C)(C)OC(=O)N1CCC(N[C@@H](Cc2ccccc2)C(=O)NCCc2c[nH]c3ccccc23)(C(=O)NC2CCCCC2)CC1	nt	i	i	nt	i	nt	nt	nt	nt
CCN(CC)CCCNC(=O)CSc1nnc(-c2ccncc2)n1-c1ccc(OC)cc1	nt	i	i	i	i	nt	nt	nt	nt
CCN(C(=O)CSc1nnc(-c2cccnc2)n1Cc1ccco1)c1ccccc1	nt	i	i	i	i	nt	nt	nt	nt
O=c1c2c(nc3cc(-c4ccc(F)cc4)[nH]n13)CCCC2	i	i	i	5.4	6.9	11	3.4	i	i
O=C1C(C=Nc2ccccc2O)=C(O)c2ccccc21	i	16	2.0	5.9	20	12	5.1	i	19
O=C(COC(=O)c1cccc(Cl)c1Cl)NCCN1C(=O)CSC1=O	i	i	i	i	9.0	nt	nt	i	i
COc1ccc(-c2oc(=O)c3cc(OC)c(OC)cc3c2-c2ccc3c(c2)OCO3)cc1	i	i	i	i	i	nt	nt	nt	nt
Fc1ccc(-c2cnn3c(-c4cccs4)ccnc23)cc1	4.9	33	3.9	7.2	32	18	11	i	23
c1ccc(-c2noc(-c3cccc4ccccc34)n2)nc1	i	13	3.0	5.5	18	12	4.6	i	20
O=C(CCn1c(=O)oc2ccccc21)NCCN1CCc2ccccc2C1	i	i	i	i	i	nt	nt	nt	nt
Nc1c(C(=O)N2CCCC2)sc2nc(-c3ccccc3)ccc12	i	i	i	i	i	nt	nt	nt	nt
CC(C)(C)c1ccc(Nc2n[nH]c3ccccc23)cc1	nt	28	2.9	11	13	12	4.6	i	20
CCCC/C=C1/[C@@H](C(C)C)N(Cc2ccc3c(c2)OCO3)C2=N[C@H](c3ccccc3)CC(=O)N21	nt	i	i	nt	i	nt	nt	nt	nt
COc1ccc(-c2cn3c4c(sc3n2)CCCC4)cc1	i	13	1.3	5.1	17	12	7.9	i	20
O=C1C(=C2CCc3ccccc32)Cc2ccccc21	nt	21	2.3	7.1	15	16	9.0	i	21
c1ccc(Nc2nc(-c3cccs3)cs2)nc1	i	12	2.6	4.6	15	13	5.1	i	19
O=C(NCCSc1ccccc1)c1ccc(Br)cc1	i	13	i	4.7	7.4	15	7.7	i	5.9
O=C(/C=C\Nc1ccccn1)c1ccccc1	i	i	i	5.3	11.8	10.0	i	i	9.7
O=C(Nc1ccc(OC(F)(F)F)cc1)Nc1c(-c2ccccc2)nc2ncccn12	nt	i	i	i	i	nt	nt	nt	nt
CC(CC(=O)N(CCC1=CCCCC1)c1c(N)n(Cc2ccccc2)c(=O)[nH]c1=O)c1ccccc1 (stereo unspecified)	i	i	i	6.3	i	i	i	nt	nt
COc1cccc(C2=Nc3cccc4cccc(c34)N2)c1	i	i	i	i	11	nt	nt	i	i
CCC(C)[C@H](NC(=O)[C@H](Cc1ccccc1)NC(=O)OC(C)(C)C)C(=O)NCc1ccccc1Br (stereo partly specified)	nt	i	i	i	i	nt	nt	nt	nt
Cc1cnc(NC(=O)c2sc3ccccc3c2Cl)s1	i	30	3.1	5.4	17	6.4	i	i	17
O=C(c1cc(COc2c(F)cccc2F)on1)N1CCCCCC1	i	i	i	4.8	i	4.6	3.0	nt	nt
SMILES	DAX1 inh-1	hgDAF-12 ag	ssDAF12 agonist	DAX1 inh-2	hcDAF12 agonist	DAX1 conf	SF1 mutant ctr	LXR ag	hcDAF12 ag
COC(=O)c1ccc2c(c1)c(C#Cc1ccccc1)c(-c1ccccc1)n2C	i	i	i	4.7	i	i	i	nt	nt
C[C@@H]1CCN(C2CC2)S(=O)(=O)c2ccc(N3CCC[C@H]3C)cc2O1	nt	i	i	i	i	nt	nt	nt	nt
CCC(=O)Nc1cccc(NC(=S)NC(=O)c2ccc(Cl)cc2Cl)c1	i	i	i	i	i	nt	nt	nt	nt
Oc1ccccc1/C=C/c1noc(-c2ccccc2O)n1	7.5	18	3.9	6.1	15	13	9.3	i	12
COCCN1CCN(C(=O)C2CCC(=O)N(Cc3cccc(C(F)(F)F)c3)C2)CC1 (stereo unspecified)	i	i	i	i	i	nt	nt	nt	nt
COC(=O)[C@]12C[C@H](CC(=O)NCCCCc3ccccc3)C(=O)N(CCC3=CCCCC3)C1=C[C@H](C(C)(C)C)O[C@@H]2C	nt	i	i	i	i	nt	nt	nt	nt
COc1ccccc1/C=C/C(=O)OCC(=O)NC1CCCCCCC1	i	i	i	i	i	nt	nt	nt	nt
Cn1c(SCC(=O)Nc2ncc(C(F)(F)F)cc2Cl)nnc1-c1ccc(Cl)cc1	i	i	i	i	i	nt	nt	nt	nt
NS(=O)(=O)c1ccc(CCNC(=O)CSc2nc3ccsc3c(=O)n2CCCCCC(=O)O)cc1	i	i	i	i	i	nt	nt	nt	nt
CC1(O)C(c2ccccc2)=Nc2ccccc21 (stereo unspecified)	4.5	11	i	5.3	9.9	13	7.6	i	6.5
O=C(OC12CCCN(C1)/C(=C/c1ccncc1)C2)c1ccc(Cl)cc1 (stereo unspecified)	nt	i	i	i	i	nt	nt	nt	nt
Cc1ccc(-c2cc(-c3ccccc3)no2)c(O)c1	i	11	3.1	6.8	16	14	3.7	i	19
Cc1ccc(/C=N/Nc2cccc3cccnc23)c(O)c1	i	i	i	i	7.5	nt	nt	i	17
N/C(=N\C(=S)Nc1ccc2c(c1)OCO2)c1ccccc1	nt	21	1.7	21	6.8	14	8.8	i	10
Clc1ccccc1NN=Cc1ccccn1	i	18.8	1.0	8.0	12.9	7.6	4.7	i	9.6
O=C(Nc1ccc2ccccc2c1)c1cnccn1	i	10.9	i	5.5	6.4	14.4	7.9	nt	nt
CC(C)SCCCOc1ccc(C(C)(C)C)cc1	i	i	i	i	i	nt	nt	nt	nt
CCOC(=O)c1c(C)oc2c1c(C(c1ccccc1)N1CCOCC1)c(O)c1ccccc12 (stereo unspecified)	4.2	12.9	1.0	4.0	10.8	nt	nt	i	7.3
O=C(N/N=C/c1sc(=O)[nH]c1-[n+]1ccc2ccccc2c1)c1ccccc1[O-]	i	i	i	4.9	8.4	i	i	i	i
c1ccc2c(c1)cnc1ccccc12	i	i	i	i	i	nt	nt	nt	nt
CC1CCN(C(=O)c2cc3c(ccc4ccccc43)o2)CC1	i	12	i	19	9.1	10	4.3	i	6.5
O=C(NC1CCCCCC1)c1ccc(OCC2CCCO2)cc1 (stereo unspecified)	i	i	i	i	9.8	nt	nt	i	i
O=C1Cc2c([nH]c3ccc(Br)cc23)-c2ccccc2N1	i	11.4	i	7.5	10.7	6.4	i	i	8.5
CCCN(CC1CC1)C(=O)CSc1nnc(-c2ccncc2)n1-c1ccc(OC)cc1	nt	i	i	i	i	nt	nt	nt	nt
